Where “and” joins values, the source holds several entries; their conditions need not be identical. Identical values can stand only once. Compounds without any hit were thinned out: in the full panel of roughly 83,000, 20% have a hit.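 Plates (96-well) were seeded with cells, treated with compound at one concentration, and incubated for 48 hours before percent growth was determined.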 A number with no mark means an inactive call. Calls of active or inactive are those of the source. Rule for the calls: active = growth percent below 10; inactive = the rest.

This experiment deals with MDA-MB-468 breast. The experiment can be described thus: NCI-60 one-dose screen, 48 h (100 = growth as untreated, 0 = no growth, -100 = all killed). Conditions: 10 µM unless noted.
With `Cc1c(C(=O)OCCO)cc(-c2ccc(Cl)cc2)n1-c1ccc(Cl)cc1Cl`, the growth was 56.5%. As for `COc1cccc2c1C(=O)c1c(O)c3c(c(O)c1C2=O)C[C@](O)(C(=O)CO)C[C@H]3O[C@@H]1C[C@@H](NC(=O)CCCCCN(C)C2(c3ccc(F)cc3)CC3CCC2C3)[C@H](O)[C@@H](C)O1` (stereo partly specified), the growth is 4.63% (active). As for `Nc1nc(N)c2cc(Sc3cccc(C(F)(F)F)c3)ccc2n1`, the growth was -4.8% (active).

On to `Cn1cc(-c2nonc2-c2c[nH]c3ccccc23)c2cccnc21`, for which the growth was -12.9% (active). As to `CC(=O)Oc1ccccc1C(=O)Nc1ccc(C(=O)/C=C/c2cccs2)cc1`, the growth is 109%. For `O=C(CCN1CCCC1)Nc1ccc2c(NCCCCc3ccccc3)c3ccccc3nc2c1`, the growth was -74.7% (active). The same measure for `Cc1ccc(-n2cc(/C=C/C(=O)c3ccc(O)cc3)c(-c3ccc(S(C)(=O)=O)cc3)n2)cc1`: 93.8%. The same measure for `Fc1ccc(C2CC(c3cccc(Nc4ccncc4)c3)=NN2c2cc(Cl)cc(Cl)c2)cc1` (stereo unspecified): 37.6%. As to `O=C1c2c(c3c4cccnc4[nH]c3c3ccc4ccccc4c23)C(=O)N1CCO`, the growth is 57.6%.

Turning to `CCOC(=O)N1C=CC2C=CC1C1C=CC=CC2N1C(=O)OCC` (stereo unspecified), the growth is 53.1%. As for `COc1ccccc1/C=C/C=N/NC1=NC2C(S1)N(C)C(=O)N2c1ccccc1` (stereo unspecified), the growth was 38.5%. As to `CCCCCCCCC1OC1CCCCCCCC(=O)O` (stereo unspecified), the growth was 89.9%.

In the case of `CN1CCN(Cc2ccc(NC(=O)c3cncc(C#Cc4[nH]nc5ncncc45)c3)cc2C(F)(F)F)CC1`, the growth was 58%. The same measure for `COc1cccc(-c2cn3nc(-c4cn(C)c5ccccc45)sc3n2)c1`: 103%; for `CC(C)Sc1nc(NN)c(C#N)c(-c2ccccc2)n1`: 113%; for `COc1ccc(-c2nn(-c3cccc(NC(=O)c4cc(C(F)(F)F)cc(C(F)(F)F)c4)c3)cc2-c2ccncc2)cc1Cl`: 61.4%. The same measure for `Nc1ncnc(Nc2ccccc2)n1`: 108%; for `Cn1c(COC(=O)N2CCCCC2)nc2c(N3CCOCC3)nc(-c3ccccc3)nc21`: -61.7% (active). On to `Cc1cc(N2CCCCC2)nc(NC2CCCC(Nc3ccnc4cc(Cl)ccc34)C2)n1` (stereo unspecified), for which the growth is -77.6% (active). For the compound `CCCCC[C@H]1C/C=C2/C(=O)C=C[C@@H]2C/C=C\CCCC(=O)O1`, the growth is -50.6% (active).

As for `Cc1ccc(N=NC2C(=O)N(c3ccc(Cl)cc3)N(c3ccc(Cl)cc3)C2=O)cc1`, the growth is 107%. `CN(C)c1ccc(C(Cc2ccc3ccccc3n2)Cc2ccc3ccccc3n2)cc1`: the growth was 32.6% and 77%. The same measure for `Cn1cc(-c2nc3c(F)cc4[nH]ncc4c3c3c2CCCC3)c(C(F)F)n1`: 52.9%.

On to `O=C1N(Cc2ccccc2Cl)c2ccccc2C12NN=C(c1ccccc1)S2` (stereo unspecified), for which the growth was 57.2%. On to `CCN(CC)CCCNC(=O)c1c2c(n3ccccc13)C(=O)c1ncccc1C2=O`, for which the growth is -70.1% (active). With `CN(C)c1ccc(/C=N/NC(=O)c2cccc3ccccc23)c(Cl)c1`, the growth is -7.38% (active).
